Over roughly 35,000 sequences, “fluorescence intensity (a.u.)” has its median near 10,000; the highest 2% begin near 52,000. Only a selection was taken, and the highest values are over-represented in it overall.

For the assay, the target named is T1, OsWOX13 (Oryza sativa, UniProt Q5QMM3 1-267).
T1 sequence: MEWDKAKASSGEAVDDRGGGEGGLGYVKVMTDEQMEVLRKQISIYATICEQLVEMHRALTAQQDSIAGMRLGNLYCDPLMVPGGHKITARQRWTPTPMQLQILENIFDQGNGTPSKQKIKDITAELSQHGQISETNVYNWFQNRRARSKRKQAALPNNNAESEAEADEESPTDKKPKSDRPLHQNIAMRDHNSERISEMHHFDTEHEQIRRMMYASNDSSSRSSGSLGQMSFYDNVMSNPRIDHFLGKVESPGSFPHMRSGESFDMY
The assay can be described thus: protein-binding microarray (RPBM); PBS, 2% BSA, 51.3 ng/ul salmon testes DNA, 50 uM zinc acetate, 200 nM TF, 25 C, 1 h; high values mean tight binding. The conditions noted are these: protein: recombinant; tags: N-terminal polyhistidine and DsRed monomer fusion (pET32a); label: CyDye5-dUTP incorporated in the synthesized complementary strand; 3' TTTTT single-stranded linker to array surface; dsDNA, one strand shown. The method in brief:
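The binding signal for each feature is its fluorescence intensity in arbitrary units. An Axon 4000B scanner was used to read a custom Agilent array that had been made double-stranded with Cy5-dUTP primer extension, blocked with 2% BSA, incubated at 25 °C for 1 h with 200 nM protein in PBS, 2% BSA, salmon testes DNA and 50 µM zinc acetate, and washed. The protein was an N-terminal polyhistidine–DsRed transcription factor fusion from E. coli BL21-CodonPlus, purified on Ni–NTA.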
Regarding “GAGAAATGGTAATTTAGCATGCTTATATATTGAGGTTTAGCGGAGTCACCTAGTGCAG”, the binding signal was 8510 fluorescence intensity (a.u.).

For the sequence “TAATCTGTGATGATGGATTCTCGTTAAGCATATGTTCTTTCGGAGTCACCTAGTGCAG”, the binding signal is 5830 fluorescence intensity (a.u.).

For the sequence “TGGTGGTGGCTGGCGGCGGGGAGGATGAGAACGAGAGAAGCGGAGTCACCTAGTGCAG”, the binding signal is 3920 fluorescence intensity (a.u.).

With “TTCCGGCCTAGATTGAATCTGGGTTTAACCGTAAGAGTCCCGGAGTCACCTAGTGCAG”, the binding signal was 6260 fluorescence intensity (a.u.).

“GTGGATATCAATCTGTATATACTAGATCCCCACCCACCATCGGAGTCACCTAGTGCAG”: the binding signal was 6630 fluorescence intensity (a.u.).

On to “TCGAACAGGCCCTTAATTATCTGAGCTATCCTGCATGCTTCGGAGTCACCTAGTGCAG”, for which the binding signal was 8320 fluorescence intensity (a.u.).

As for “GGCAAATTAACCAAGTTAGCTGCAGCTGCAGCTGGGATGGCGGAGTCACCTAGTGCAG”, the binding signal is 9780 fluorescence intensity (a.u.).

For “CATTTGATTGTATTTCCATCTTATTCTTAATCTGTATAAGCGGAGTCACCTAGTGCAG”, the binding signal is 32100 fluorescence intensity (a.u.).

Take “ACCAATCACAACCATTCTTCTTCACTTACTTTCTCTTTTCCGGAGTCACCTAGTGCAG”: the binding signal is 6630 fluorescence intensity (a.u.).

For “GAAGTTGATTATGAGCTCTTGGATCTTTTGGCAGGTGCAACGGAGTCACCTAGTGCAG”, the binding signal was 19400 fluorescence intensity (a.u.).

Consider “TGCCAACTTATCCATCAATTGAGATTAATGATTTGGTCTTCGGAGTCACCTAGTGCAG”, for which the binding signal was 13900 fluorescence intensity (a.u.).

Take “CTTATAATTGATTTATAGTCTGTCATTGTATCTGCTCTTACGGAGTCACCTAGTGCAG”: the binding signal was 65100 fluorescence intensity (a.u.).

Take “ATTGATTATGCCATGATTGGATCTTGGCACAGTGCTCTGCCGGAGTCACCTAGTGCAG”: the binding signal is 60300 fluorescence intensity (a.u.).

With “ATATTATTATATTATAATTATACTGTATTTATATCTGATACGGAGTCACCTAGTGCAG”, the binding signal is 9100 fluorescence intensity (a.u.).

Take “CTATATCTTGATGCTTTGTTGATTAGTACCATGGATTGGCCGGAGTCACCTAGTGCAG”: the binding signal is 6900 fluorescence intensity (a.u.).

As to “TTGATGATGTAACGTACGGTTGATTAATAATAAATTAGGTCGGAGTCACCTAGTGCAG”, the binding signal is 18400 fluorescence intensity (a.u.).

Take “GTCTTAATTATATTTGATAATCAACTTTATCCTTGGTTTGCGGAGTCACCTAGTGCAG”: the binding signal is 50800 fluorescence intensity (a.u.).

With “TGTGATTAAATGATTCCTCCAGTGCTATATGCCTATATAACGGAGTCACCTAGTGCAG”, the binding signal was 17500 fluorescence intensity (a.u.).

In the case of “GTGATTGATGTAAATGCCTTAACGGTCCAGCACCTCAGCTCGGAGTCACCTAGTGCAG”, the binding signal was 61200 fluorescence intensity (a.u.).

As to “TTCTGTAATTGATGCTCCTGCATTTTAGTGTATAAGTGTACGGAGTCACCTAGTGCAG”, the binding signal is 36500 fluorescence intensity (a.u.).

In the case of “TCAATTAATTGATTTATAATGATTTGGTCTTATCAATCCCCGGAGTCACCTAGTGCAG”, the binding signal was 53400 fluorescence intensity (a.u.).

Consider “CTCCAATTCATCTATAATCAATCTAATAGCCAATTCATACCGGAGTCACCTAGTGCAG”, for which the binding signal was 5900 fluorescence intensity (a.u.).

In the case of “TGCATTAATTATTGGAGAGTGCGGTCTCCTCTCCTCCCTCCGGAGTCACCTAGTGCAG”, the binding signal was 23200 fluorescence intensity (a.u.).

As for “ATTCTTAAATTGTTTTAACTAATACTTAATCAGCCATGAACGGAGTCACCTAGTGCAG”, the binding signal was 7790 fluorescence intensity (a.u.).

Regarding “AGCTAAATTGATTCGTGCACCCAAGTCAACAAGAAAACGTCGGAGTCACCTAGTGCAG”, the binding signal is 38900 fluorescence intensity (a.u.).

Take “TTCATAATTAGCACATGTTTACTGTGGTATCACATGGACTCGGAGTCACCTAGTGCAG”: the binding signal was 25200 fluorescence intensity (a.u.).

Regarding “GTTGATTAGCATATATTATTGGTTGCATGTTAGGCTTCCACGGAGTCACCTAGTGCAG”, the binding signal is 54700 fluorescence intensity (a.u.).

Consider “TGATTTGATTTTCAGTTTTGCACCATGCGATCGATCGAGACGGAGTCACCTAGTGCAG”, for which the binding signal was 4320 fluorescence intensity (a.u.).

Take “TCATGTAATTGTTGATAAGAGTGTCAGAATTCAGATAGTGCGGAGTCACCTAGTGCAG”: the binding signal is 13500 fluorescence intensity (a.u.).

Turning to “ATTAACGACTTTTAATTTGAAACGGATTGAGTAGCTAGTTCGGAGTCACCTAGTGCAG”, the binding signal is 16100 fluorescence intensity (a.u.).

With “GCTTGACTAACATATTCTGTTGGATTGCTACCGCGCCATGCGGAGTCACCTAGTGCAG”, the binding signal was 7150 fluorescence intensity (a.u.).

For the sequence “TTTAATTAATCACGCGCTAATAGACTGCTCCGTTTTCCGTCGGAGTCACCTAGTGCAG”, the binding signal is 55800 fluorescence intensity (a.u.).

For the sequence “GCACCGTTGATGAAATTGCCGTTAGAATTTCGATCATCCCCGGAGTCACCTAGTGCAG”, the binding signal was 4810 fluorescence intensity (a.u.).

Turning to “CATGAATTGGAAGATTTGATGCACTGATACTCCATGAAGACGGAGTCACCTAGTGCAG”, the binding signal is 8060 fluorescence intensity (a.u.).

For the sequence “ATGTACTTAATTCAATTTGTCAAAAGAATTATGTATCCCTCGGAGTCACCTAGTGCAG”, the binding signal was 3990 fluorescence intensity (a.u.).

Take “AATTTGAATTTTGTTAAGTTAAATTTGATGAACTGGGGCCCGGAGTCACCTAGTGCAG”: the binding signal is 5490 fluorescence intensity (a.u.).

Regarding “TAAATTTATAGTCAATTGTAGCATGAGCTCTAATAAACTGCGGAGTCACCTAGTGCAG”, the binding signal is 4880 fluorescence intensity (a.u.).

In the case of “AATCTCAAATTGAATCCATTTTATTTGATGACGATTTATTCGGAGTCACCTAGTGCAG”, the binding signal was 9810 fluorescence intensity (a.u.).

On to “ATTGATTGTAGCCAAAATAAATTTTACTAAATTTTGCCAACGGAGTCACCTAGTGCAG”, for which the binding signal was 32500 fluorescence intensity (a.u.).

As to “GTCATTGATTGATCAAGGGATCAATGCAAAACAACGCATTCGGAGTCACCTAGTGCAG”, the binding signal was 20300 fluorescence intensity (a.u.).

On to “TGATTGATTGCTTGATTGGGAGTGTCCTTTGGGCGAGCTGCGGAGTCACCTAGTGCAG”, for which the binding signal is 64900 fluorescence intensity (a.u.).

Take “GGATGAAATTAGCCCATCAGCAATTACGTGTAGGCCGTAGCGGAGTCACCTAGTGCAG”: the binding signal was 3690 fluorescence intensity (a.u.).

For the sequence “TGCTTTATTATTTGATTGATTGATCACTTGTTGGATGGGACGGAGTCACCTAGTGCAG”, the binding signal is 64200 fluorescence intensity (a.u.).

“TAGTCAATTACTACTAGGTATGTGCTATTCATAACCATGACGGAGTCACCTAGTGCAG”: the binding signal was 7320 fluorescence intensity (a.u.).

Turning to “GGGCCGTGATTGATTTGCTGGCGTGTGTGATTTTCAGCTGCGGAGTCACCTAGTGCAG”, the binding signal is 62900 fluorescence intensity (a.u.).

“ATTTGCTAATGACGGATTAATTAGATTTAATAAATTCATCCGGAGTCACCTAGTGCAG”: the binding signal is 39700 fluorescence intensity (a.u.).

Take “ACCCTTGATTTACTTGATAATTTGTTATATGTCCCCATCCCGGAGTCACCTAGTGCAG”: the binding signal is 49800 fluorescence intensity (a.u.).

As to “CTTTAATTAATTTAACTGCCATTATTATGTACTTTCAGAGCGGAGTCACCTAGTGCAG”, the binding signal is 63200 fluorescence intensity (a.u.).

For “TAATTGATTAGCAGTAAGGTATTGGTTGTCCAATCTTGCTCGGAGTCACCTAGTGCAG”, the binding signal is 58400 fluorescence intensity (a.u.).

Consider “TCTAAATTAATCTTTAGTTCTTGACCGCAAAATATGAAGCCGGAGTCACCTAGTGCAG”, for which the binding signal was 14800 fluorescence intensity (a.u.).

Consider “AGACAATTCAATAATTAATCTACACTTTCCTTCCGCACCTCGGAGTCACCTAGTGCAG”, for which the binding signal is 5880 fluorescence intensity (a.u.).

On to “GAGAGAGAGATCAGCACATGATTGATTAAATATTAGCTTACGGAGTCACCTAGTGCAG”, for which the binding signal is 19100 fluorescence intensity (a.u.).

For the sequence “AATACTTATTAATAATTAACATGTGTTAATTCATTGCTTCCGGAGTCACCTAGTGCAG”, the binding signal was 13400 fluorescence intensity (a.u.).

For “CTTGTTATTGAATAATGGATTAACTAACTAATAACTAACGCGGAGTCACCTAGTGCAG”, the binding signal is 12800 fluorescence intensity (a.u.).

(Values after publication PMC7819943, “Rice protein-binding microarrays: a tool to detect cis-acting elements near promoter regions in rice”.)
